This note sets out measurements from PMC12864922, “TDP-43 directly inhibits mRNA accumulation in neurites through modulation of mRNA stability”.

The chains are these.
B1: ENSMUSG00000043670.237|Diras1|105:109;215:227;238:244 (ssRNA)
RNA: GGGAGUUCUACAGUCCGACGAUCGCUUCGAUAUCCGCAUGCUAGGGGUGGGUGACACAGGCCUGUCUGAUGAGCACCAGGUCUGUUCCAGGCUGUGGCAAGCUGGCUCCUGGCUCAGAAGUGACAAAGCUGCAGUACAGAGGCCUCACACACAGGUCAUCACCUCACAGUGGCUACAGACCAGGCUGUGGCCUGAGUGAGCUGGAACCUCUGGGGUGGGGACGAGAAAGAGAGAGGGAGAGAGAGGGGGGAGAGUGACACACACACACACAAGGGGGAGACACACACGGGGAAGAGUGAGAGACUCUUGCGGUCGCACUAGUGUGGAAUUCUCGGGUGUCAAGG
B2: ENSMUSG00000043670.240|Diras1|87:91;197:209;220:226;251:259 (ssRNA)
RNA: GGGAGUUCUACAGUCCGACGAUCGCUUCGAUAUCCGCAUGCUACUGUCUGAUGAGCACCAGGUCUGUUCCAGGCUGUGGCAAGCUGGCUCCUGGCUCAGAAGUGACAAAGCUGCAGUACAGAGGCCUCACACACAGGUCAUCACCUCACAGUGGCUACAGACCAGGCUGUGGCCUGAGUGAGCUGGAACCUCUGGGGUGGGGACGAGAAAGAGAGAGGGAGAGAGAGGGGGGAGAGUGACACACACACACACAAGGGGGAGACACACACGGGGAAGAGUGAGAGAGAUAGAGUCAUACACACACUCUUGCGGUCGCACUAGUGUGGAAUUCUCGGGUGUCAAGG
B3: ENSMUSG00000043670.236|Diras1|111:115;221:233;244:250 (ssRNA)
RNA: GGGAGUUCUACAGUCCGACGAUCGCUUCGAUAUCCGCAUGCUAUUUUCAGGGGUGGGUGACACAGGCCUGUCUGAUGAGCACCAGGUCUGUUCCAGGCUGUGGCAAGCUGGCUCCUGGCUCAGAAGUGACAAAGCUGCAGUACAGAGGCCUCACACACAGGUCAUCACCUCACAGUGGCUACAGACCAGGCUGUGGCCUGAGUGAGCUGGAACCUCUGGGGUGGGGACGAGAAAGAGAGAGGGAGAGAGAGGGGGGAGAGUGACACACACACACACAAGGGGGAGACACACACGGGGAAGAGUCUCUUGCGGUCGCACUAGUGUGGAAUUCUCGGGUGUCAAGG
B4: ENSMUSG00000043670.242|Diras1|75:79;185:197;208:214;239:247 (ssRNA)
RNA: GGGAGUUCUACAGUCCGACGAUCGCUUCGAUAUCCGCAUGCUACACCAGGUCUGUUCCAGGCUGUGGCAAGCUGGCUCCUGGCUCAGAAGUGACAAAGCUGCAGUACAGAGGCCUCACACACAGGUCAUCACCUCACAGUGGCUACAGACCAGGCUGUGGCCUGAGUGAGCUGGAACCUCUGGGGUGGGGACGAGAAAGAGAGAGGGAGAGAGAGGGGGGAGAGUGACACACACACACACAAGGGGGAGACACACACGGGGAAGAGUGAGAGAGAUAGAGUCAUACACACAGAGGGAGGGAGACUCUUGCGGUCGCACUAGUGUGGAAUUCUCGGGUGUCAAGG
B5: ENSMUSG00000043670.234|Diras1 (ssRNA)
RNA: GGGAGUUCUACAGUCCGACGAUCGCUUCGAUAUCCGCAUGCUAUAUGGCUCUGUGUUUUCAGGGGUGGGUGACACAGGCCUGUCUGAUGAGCACCAGGUCUGUUCCAGGCUGUGGCAAGCUGGCUCCUGGCUCAGAAGUGACAAAGCUGCAGUACAGAGGCCUCAGUGUGAGGUCAUCACCUCACAGUGGCUACAGACCAGGCUGUGGCCUGAGUGAGCUGGAACCUCUGGGGUGGGGACGAGAAAGAGAGAGGGAGAGAGAGGGGGGAGAGUGAGUGUGUGUGUGUGAAGGGGGAGAGUGUGCUCUUGCGGUCGCACUAGUGUGGAAUUCUCGGGUGUCAAGG
B6: ENSMUSG00000043670.233|Diras1 (ssRNA)
RNA: GGGAGUUCUACAGUCCGACGAUCGCUUCGAUAUCCGCAUGCUAUGUCUGUAUGGCUCUGUGUUUUCAGGGGUGGGUGACACAGGCCUGUCUGAUGAGCACCAGGUCUGUUCCAGGCUGUGGCAAGCUGGCUCCUGGCUCAGAAGUGACAAAGCUGCAGUACAGAGGCCUCAGUGUGAGGUCAUCACCUCACAGUGGCUACAGACCAGGCUGUGGCCUGAGUGAGCUGGAACCUCUGGGGUGGGGACGAGAAAGAGAGAGGGAGAGAGAGGGGGGAGAGUGAGUGUGUGUGUGUGAAGGGGGAGCUCUUGCGGUCGCACUAGUGUGGAAUUCUCGGGUGUCAAGG
B7: ENSMUSG00000043670.238|Diras1|99:103;209:221;232:238 (ssRNA)
RNA: GGGAGUUCUACAGUCCGACGAUCGCUUCGAUAUCCGCAUGCUAGGUGACACAGGCCUGUCUGAUGAGCACCAGGUCUGUUCCAGGCUGUGGCAAGCUGGCUCCUGGCUCAGAAGUGACAAAGCUGCAGUACAGAGGCCUCACACACAGGUCAUCACCUCACAGUGGCUACAGACCAGGCUGUGGCCUGAGUGAGCUGGAACCUCUGGGGUGGGGACGAGAAAGAGAGAGGGAGAGAGAGGGGGGAGAGUGACACACACACACACAAGGGGGAGACACACACGGGGAAGAGUGAGAGAGAUAGACUCUUGCGGUCGCACUAGUGUGGAAUUCUCGGGUGUCAAGG
B8: ENSMUSG00000043670.241|Diras1|81:85;191:203;214:220;245:253 (ssRNA)
RNA: GGGAGUUCUACAGUCCGACGAUCGCUUCGAUAUCCGCAUGCUAGAUGAGCACCAGGUCUGUUCCAGGCUGUGGCAAGCUGGCUCCUGGCUCAGAAGUGACAAAGCUGCAGUACAGAGGCCUCACACACAGGUCAUCACCUCACAGUGGCUACAGACCAGGCUGUGGCCUGAGUGAGCUGGAACCUCUGGGGUGGGGACGAGAAAGAGAGAGGGAGAGAGAGGGGGGAGAGUGACACACACACACACAAGGGGGAGACACACACGGGGAAGAGUGAGAGAGAUAGAGUCAUACACACAGAGGGACUCUUGCGGUCGCACUAGUGUGGAAUUCUCGGGUGUCAAGG

The full ranking holds about 9,900 sequences; the median of “r (bound/input frequency ratio)” is about 0.7, and the highest 2% start at about 6.5. This is one part of a sample in which the highest values are shown more often than they occur.

Sequence of TDP-43 (Q13148 whole entry): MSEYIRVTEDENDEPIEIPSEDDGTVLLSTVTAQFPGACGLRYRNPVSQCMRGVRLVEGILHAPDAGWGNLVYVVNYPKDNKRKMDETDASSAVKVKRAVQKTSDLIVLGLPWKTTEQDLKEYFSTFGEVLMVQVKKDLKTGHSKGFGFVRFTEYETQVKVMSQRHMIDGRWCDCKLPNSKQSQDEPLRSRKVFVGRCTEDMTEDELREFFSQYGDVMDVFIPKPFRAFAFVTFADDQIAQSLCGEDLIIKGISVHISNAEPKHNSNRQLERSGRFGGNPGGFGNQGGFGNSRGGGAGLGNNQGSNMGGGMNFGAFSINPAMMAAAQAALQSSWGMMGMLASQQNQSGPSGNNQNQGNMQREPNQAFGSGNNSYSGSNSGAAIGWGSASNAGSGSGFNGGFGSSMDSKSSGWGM

The target in this assay is TDP-43 (Homo sapiens, UniProt Q13148 1-414). The assay can be described thus: RNA Bind-n-Seq with designed 260-mer pool; 25 mM Tris-HCl, 150 mM KCl, 3 mM MgCl2, BSA (printed 500 mg/mL), 20 units/mL SUPERase IN; pH not stated; 500 nM RNA pool, 1 h, 4 C; TDP-43 5, 50, 500 nM; high values mean tight binding. The following applies: protein: recombinant; tags: SBP (GST cleaved off with PreScission; pGEX-GST-SBP). In outline:
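Duplicate measurements used two independent batches of recombinant SBP-tagged TDP-43, which was captured on streptavidin beads at 5, 50 or 500 nM. The beads were incubated with 500 nM of an in vitro-transcribed 260-nt 3′ UTR oligo pool for 1 h at 4 °C in 25 mM Tris-HCl, 150 mM KCl, 3 mM MgCl2, BSA and SUPERase IN. After washing, biotin elution, reverse transcription, PCR amplification and sequencing, binding was expressed as R: each oligo's normalized read abundance in the bound sample over its abundance in input.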
For the molecule B1, the binding signal was 9.04 R (bound/input frequency ratio).
For B2, the binding signal was 3.45 R (bound/input frequency ratio).
The same measure for B3: 3.82 R (bound/input frequency ratio).
Consider B4, for which the binding signal is 12.1 R (bound/input frequency ratio).
On to B5, for which the binding signal was 6.5 R (bound/input frequency ratio).
Turning to B6, the binding signal is 7.61 R (bound/input frequency ratio).
Consider B7, for which the binding signal is 4.05 R (bound/input frequency ratio).
Next, B8: 4.89 R (bound/input frequency ratio).
